SMILES strings stand for the structures. Records with an inconclusive call do not appear. Calls of active or inactive are those of the source. Calls come from the whole dose curve; as a rule, active = well fitted curve in the direction sought with a large enough effect in the repeat runs; inconclusive = weak or mixed curves; inactive = no such curve, though single readings can be large; an effect the other way counts as inactive or inconclusive.
% is set by controls: 0 for no effect and ±100 for the full control effect; potency is the fitted concentration of half-maximal effect.

System in one experiment: not listed separately
Put plainly: qHTS assay to identify aromatase inhibitors - cell viability counter screen (AID 743084).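 Note: cells stimulated with testosterone during compound exposure; nearly all actives have a fitted effect of over 55% in size.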 The note with it: MCF-7 aro ERE viability, CellTiter-Fluor, 24 h; series mostly up to 70.3 µM; activity change, negative = cytotoxicity: at the top concentration. On the technique in general: In qHTS, concentration-response curves come from the screen itself.
Regarding `COc1cccc2c1cc([N+](=O)[O-])c1c(C(=O)O)cc3c(c12)OCO3`, the Potency was 24.3 µM (active).
Take `Fc1ccc(C2(Cn3cncn3)OC2c2ccccc2Cl)cc1` (stereo not drawn): the “activity change, negative = cytotoxicity” value was -18.6% (inactive).
On to `O=C(Nc1ccccc1)N(Cc1ccc(Cl)cc1)C1CCCC1`, for which the “activity change, negative = cytotoxicity” value is -12.8% (inactive).
With `COP(=S)(OC)Oc1ccc(S(N)(=O)=O)cc1`, the “activity change, negative = cytotoxicity” value is 0.591% (inactive).
As for `CCOC(=O)/C=C(C)/C=C/C[C@@H](C)CCCC(C)C`, the Potency entry is “inactive”.
On to `CCN(CC)CCOC(=O)C(C)(c1ccccc1)c1ccccc1`, for which the “activity change, negative = cytotoxicity” value was -5.17% (inactive).

In another experiment the target is Aryl hydrocarbon receptor (Homo sapiens) (UniProt P35869). Put plainly: qHTS assay to identify small molecule that activate the aryl hydrocarbon receptor (AhR) signaling pathway (AID 743085).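 For activation: HG2L7.5c1 human HepG2 liver cells with stably integrated DRE-driven firefly reporter.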 Note: nearly all actives have a fitted effect of over 15% in size. The note with it: HepG2 AhR-luc (HG2L7.5c1), luciferase, 24 h; series mostly up to 70.3 µM; activation: at the top concentration. The essentials: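 Luminescence read-out: ONE-Glo reagent, 30 min at room temperature, in HG2L7.5c1 HepG2 reporter cells treated 24 h at 37C. Viability was measured beforehand by CellTiter-Fluor fluorescence after 30 min at 37C.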
Chain of Aryl hydrocarbon receptor (Homo sapiens) (P35869 whole entry, looked up): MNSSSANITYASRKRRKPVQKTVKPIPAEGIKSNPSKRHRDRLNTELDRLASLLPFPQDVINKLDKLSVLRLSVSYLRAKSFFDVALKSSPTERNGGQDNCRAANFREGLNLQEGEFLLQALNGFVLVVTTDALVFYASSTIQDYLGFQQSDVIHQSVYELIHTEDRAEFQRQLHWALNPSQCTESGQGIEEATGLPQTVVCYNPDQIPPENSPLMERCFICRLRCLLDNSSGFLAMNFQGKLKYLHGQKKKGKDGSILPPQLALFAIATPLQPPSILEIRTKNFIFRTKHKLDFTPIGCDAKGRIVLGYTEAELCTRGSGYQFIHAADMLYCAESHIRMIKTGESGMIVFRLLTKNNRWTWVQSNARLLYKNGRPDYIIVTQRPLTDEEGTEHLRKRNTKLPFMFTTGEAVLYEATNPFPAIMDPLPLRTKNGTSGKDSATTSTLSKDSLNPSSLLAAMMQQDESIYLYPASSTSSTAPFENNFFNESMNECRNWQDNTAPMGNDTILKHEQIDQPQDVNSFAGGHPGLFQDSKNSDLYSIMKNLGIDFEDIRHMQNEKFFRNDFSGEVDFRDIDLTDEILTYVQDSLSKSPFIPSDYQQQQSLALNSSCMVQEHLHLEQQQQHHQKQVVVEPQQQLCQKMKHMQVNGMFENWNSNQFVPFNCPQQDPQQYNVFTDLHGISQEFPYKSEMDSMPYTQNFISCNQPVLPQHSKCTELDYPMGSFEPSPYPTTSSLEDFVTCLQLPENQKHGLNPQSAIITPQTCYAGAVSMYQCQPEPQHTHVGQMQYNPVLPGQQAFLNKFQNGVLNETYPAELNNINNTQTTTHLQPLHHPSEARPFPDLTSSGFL
Regarding `CC(C=O)Cc1ccc2c(c1)OCO2` (stereo not drawn), the “activation” value was 9.78% (inactive).
Regarding `O=S(=O)(O)C(F)(F)C(F)(F)C(F)(F)C(F)(F)C(F)(F)C(F)(F)F`, the “activation” value is -0.126% (inactive).
For `O=C(NCO)NCO`, the “activation” value is -0.105% [at 95 µM] (inactive).
Regarding `Nc1c(Br)cc([N+](=O)[O-])cc1[N+](=O)[O-]`, the Potency was 13.8 µM (active).
Regarding `O=[N+]([O-])c1cc(Cl)c(Cl)c(Cl)c1`, the “activation” value was 8.14% (inactive).
For `CCOP(=S)(Oc1cnc(C(C)(C)C)nc1)OC(C)C` (stereo not drawn), the Potency is 54.5 µM (active).
On to `CC(C)(C)NCC(O)c1cc(Cl)c(N)c(Cl)c1` (stereo not drawn), for which the “activation” value was 1.05% (inactive).
